Reference: the supplement of paper PMC6555819

What was measured:
Assay in all cases: PBM binding z-score (relative to random genomic background probes); higher = stronger binding; sequences stand for … in GC…GCGATTGACAGCGTAGAATGAAGG
[1] = system: FXR:RXRa (NR concentration 270 nM, RXRa partner concentration 90 nM)
Outline: (§1)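 For binding z-scores, the reference was random background probes on custom Agilent 4×180K protein-binding microarrays. These arrays were incubated 1 h with ligand-free nuclear receptor dimers in PBS pH 7.4, 2% milk, 0.02% Triton X-100, 1 mM DTT, 0.2 mg/mL BSA and 0.4 mg/ml salmon testes DNA. Fluorescence was scanned after antibody detection of each partner (one per run) and regression-normalized.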

[2] = system: LXRa:RXRa (NR concentration 270 nM, RXRa partner concentration 90 nM)
Outline: as §1

[3] = system: LXRa homodimer (NR concentration 270 nM)
Outline: as §1

[4] = system: LXRb:RXRa (NR concentration 270 nM, RXRa partner concentration 90 nM)
Outline: as §1

[5] = system: LXRb homodimer (NR concentration 270 nM)
Outline: as §1

[6] = system: PPARa:RXRa (NR concentration 270 nM, RXRa partner concentration 90 nM)
Outline: as §1

[7] = system: PPARg:RXRa (NR concentration 180 nM, RXRa partner concentration 90 nM)
Outline: as §1

[8] = system: PPARg:RXRa 270nM:90nM, anti-RXR (NR concentration 270 nM, RXRa partner concentration 90 nM)
Outline: as §1

[9] = system: PPARg:RXRa 30nM:10nM, anti-RXR (NR concentration 30 nM, RXRa partner concentration 10 nM)
Outline: as §1

[10] = system: PPARg:RXRa 90nM:30nM, anti-RXR (NR concentration 90 nM, RXRa partner concentration 30 nM)
Outline: as §1

Sequence	PBM binding z-score [1]	PBM binding z-score [2]	PBM binding z-score [3]	PBM binding z-score [4]	PBM binding z-score [5]	PBM binding z-score [6]	PBM binding z-score [7]	PBM binding z-score [8]	PBM binding z-score [9]	PBM binding z-score [10]
CCTTACGGGTCACGCCAGGTTATAGCATCGGAGT	6.4	6.03	0.573	4.1	-0.0774	5.57	6.03	6.08	2.72	4.76
AGAATAAGGTTATACGTAGATCAGGGAAGAAAGT	1.99	1.9	0.223	1.56	0.0959	2.65	1.67	1.3	0.895	1.04
TCATATAGGTAAATCCTAGGTGAAAGTCCGATCT	0.916	0.69	-0.094	0.537	-0.0667	1.47	0.85	2.16	3.66	2.72
GCTCAGAGGACAAGGTCAGAGCTTTGTCCGTAGA	1.98	1.73	-0.421	1.27	-0.977	2.37	0.282	0.936	-0.588	0.0916
GCATATAGGTAATACAATGTGAAAGTCCGATTGT	0.12	-0.102	0.125	-0.0369	-0.0471	0.701	1.29	0.561	0.448	0.672
GGAACGAGGGCAAGTTGAGAGCAGAGTTTGATGG	1	0.529	-0.352	0.383	-0.627	1.72	0.945	1.34	0.0684	0.629
CGAACTAGGTCAAGGACAATGAATCTCCGCACGC	3.47	2.4	0.0804	1.37	-0.174	4.72	7.83	6.69	4.46	6.15
GCTTACGGGTCAAAGGCTATAGCATGAATAGAAT	5.51	3.89	0.00427	3.82	0.0561	6.01	7.81	6.86	5.03	6.55
GCTAGCAGGCCATTTCGGTCACTCAATGACGGGC	-0.325	-0.482	-0.0904	-0.799	-0.792	-0.343	0.224	-0.461	-0.633	-0.697
CAGCCTAAGTCAGGGCCAGTATAGGAGGAACGTT	-0.194	-0.51	-0.309	-0.69	-1.28	-0.483	0.0918	-0.709	-0.0751	-0.475
TCGAGAAGGTTACCAATGGGGCATTCAGCTTTCT	0.688	2.9	-0.534	1.76	-0.525	2.11	0.146	1.49	2	1.69
TAGCCTAGGTCAGGCGGGCCAGTATAGTGTCGGC	1.07	0.958	-0.477	0.401	-0.892	1.55	0.363	0.51	-0.814	-0.109
ATATGTAGGTTACAGCCGGGTCATTCAGGCTATG	2.26	3.47	0.993	2.28	0.202	4.51	5.97	5.46	2.52	4.67
TCTAGTTGGTCACGTAGGTCACACACGACGGGTA	2.06	1.85	1.01	2	0.514	2.78	2.17	3.05	3.43	3.35
ACAGACAGGTGAGTGAAGGTAACTCAACTGGACG	0.515	-0.0792	-0.448	-0.39	-0.735	-0.0249	0.821	0.143	0.0922	-0.0513
TGAATGAGGTTATAAGATCAGGAAACGTTGCAAA	1.24	1.53	-0.511	1.5	-0.0615	2.98	1.29	2.14	0.703	1.62
CCTACTGGGCCATCCAGAGGTCATTGATCATATG	2.46	4.37	6.73	3.84	0.613	4.07	2.72	3.35	0.809	2.2
ATCTCTAGGTAAAGTTAGTTCAGTGAATGCAAAT	0.83	3.72	0.641	0.747	0.893	0.661	0.555	1.07	0.112	1.03
CTGCCAAGGTGAACAAGGTCGTTGATTACTATTC	0.873	0.86	-0.343	1.15	-0.569	2.25	0.839	1.1	-0.107	0.638
CTCGAAAGGTCGTGCTCAGGTGCGTATACCAAAC	4.69	3.72	0.109	2.86	-0.0235	4.57	1.84	3.16	0.473	2.05
CCAACTAGGTCATCCAGGACAGTGAATACATTGA	3.96	2.83	1.3	2.48	0.7	4.41	6.66	5.59	2.96	4.83
CCAGACAGGTGAGATGGTAACTCAGCCTCGATTA	-0.218	-0.133	0.219	-0.0689	-0.491	0.132	0.33	0.151	-0.316	-0.00959
TAGCCTAGGTCATGGGCCAATATACCACGCGAAC	4.48	3.55	0.401	2.56	0.00748	4.3	4.22	3.93	1.34	2.91
GCGACTGCGGCAAAGCAGGTTACCATAAGGTTGG	-0.436	-0.494	-0.713	-0.429	-1.51	0.0395	0.3	-0.534	-0.785	-0.92

Sequence	PBM binding z-score [1]	PBM binding z-score [2]	PBM binding z-score [3]	PBM binding z-score [4]	PBM binding z-score [5]	PBM binding z-score [6]	PBM binding z-score [7]	PBM binding z-score [8]	PBM binding z-score [9]	PBM binding z-score [10]
GCGACTGGGGCATGAGCAGGTTACCATAACTTAA	-0.261	-0.325	-0.638	0.484	-1.12	1.1	1.08	1.11	-0.134	0.437
CGAACTCGGTCATTGACAGGACAGTGAATAGTAA	1.78	1.2	0.283	0.401	-0.271	1.07	0.725	0.451	-0.134	0.0163
CCGACTGGAGCATAAGGTTACCATAAGCCAGCCC	0.0844	1.93	0.131	0.754	-0.551	0.887	0.85	1.49	-0.133	0.657
CCTTACGGGTCACTCCAGGTTATAACATCGGAGT	4.88	7.46	2.11	5.8	0.0817	4.74	3.9	3.91	1.29	2.8
TCTAGTTGGTCACCGAGGTCACACACGACGGGTA	3.85	3.58	2.2	3.85	1.18	4.41	3.75	4	3.5	3.89
ATATGTAGGTTAAGGGTCATTCCGGTTGGTTCGC	5.44	4.91	3.25	4.19	1.33	6.67	11.4	9.69	10.2	11.1
CGGACGAGGGCATGAGTTGATAGCAAATGCCGAT	0.265	0.0809	-0.262	-0.154	-0.96	1.01	0.992	0.682	-0.202	0.196
GCGACTAGGGCATCAGCAGGTTACCATAACTTAA	-0.0195	-0.0261	-0.362	-0.000126	-0.683	0.802	1.41	1.17	-0.0852	0.611
CGAATTAGGTCAAGGACAGTGAATCTCCGCACGC	4	2.54	0.286	1.97	0.123	4.92	6.8	6.22	3.82	5.57
CCTTACGGGTCACTGACATGTTATAGCATTTGGA	5.55	3.84	0.306	3.54	0.233	5.2	4.42	4.66	2.21	3.45
ATCTCTAGGTAACAAGTTCAGTGAAAGAGAGGAC	0.883	1.09	0.507	0.886	1.21	1.82	1.52	1.92	0.986	1.73
GATACAGGGTCAGCTAGAGGCCAGAGTCTGGAAA	4.63	2.79	-0.316	2.18	-0.91	4.47	3.57	3.41	0.796	2.27
ACCATTAGTTGACTTAGGGCAACCGATACGACGC	0.502	0.629	0.679	0.464	0.693	0.273	1.06	0.133	0.182	0.582
CAAACTATGTCAAGGTCAAAGTCGGTTTGTGCCA	4.77	4.95	4.54	4.26	1.75	4.65	4.09	4.7	2.24	3.82
CCAGACAGGTGTGAAGGTAACTCAGCCTCGATTA	-0.289	-0.378	0.0718	-0.315	-0.724	-0.298	0.084	-0.131	-0.615	-0.443
ATATGTAGGCTAGCTGGGGTCATTCAGACTAGGC	3.46	3.2	1.14	3.49	-0.151	4.32	3.2	3.64	1.1	2.83
TCATATAGGTAAATGCTAGGTTAAAGTCCGATCT	1.18	1.82	1.14	1.05	0.0487	1.7	0.987	2.22	3.48	2.87
TCTAGTTGGTCACGGAGTTCACACACGACGGGTA	1.65	2.17	2.34	1.88	0.263	2.63	1.88	2.66	3.07	2.99
GCATATAGGTAACACAAGGTGAAAGTCCGATTGT	0.896	3.64	-0.04	1.36	-0.351	2.19	2.09	2	0.512	1.26
ATCGCTAGGTAAGACTCAGTTCAGTGAAGAACGC	-0.617	-0.685	-0.587	-0.734	-0.581	-0.45	-0.14	-0.615	-0.356	-0.686
CCGACTGGGGCAAAGGTTACCATCCTCAGTACGA	1.66	1.25	-0.21	1.79	-0.941	5.49	10.9	9.37	8.35	10.1
TCATGTAGGTAATACAGGTGAAAGTCGGCATCTA	0.0966	0.506	0.125	0.469	-0.485	1.63	1.15	1.94	2.84	2.25
CGTCAAAGTTTAACTAAGGTAACGTAAAGCACGC	1.47	2.68	0.251	0.825	0.249	1.15	0.797	1.22	0.174	0.65
CTCGAAAGGTCTTGCTCAGGTGAGTATACCAAAC	0.669	0.369	-0.371	0.506	-0.158	0.978	-0.115	0.563	-0.064	0.608
